Screens: PubChem, several laboratories
CYP2C19 activ – activators of human cytochrome P450 2C19 | P33261 | recombinant CYP2C19, luciferin-H EGE luminescence; active compounds read high; 0 = fully inhibited enzyme, 1 = untreated enzyme | activation factor at 5 µM | 96,000 tested, under 10 active | AID 1025;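 active = activation factor of at least 2 at 5 µM in the primary screen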;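 note: 0 = wells with 2.5 mM tranylcypromine and 1 = vehicle-only wells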
Target sequence (P33261 whole entry, looked up): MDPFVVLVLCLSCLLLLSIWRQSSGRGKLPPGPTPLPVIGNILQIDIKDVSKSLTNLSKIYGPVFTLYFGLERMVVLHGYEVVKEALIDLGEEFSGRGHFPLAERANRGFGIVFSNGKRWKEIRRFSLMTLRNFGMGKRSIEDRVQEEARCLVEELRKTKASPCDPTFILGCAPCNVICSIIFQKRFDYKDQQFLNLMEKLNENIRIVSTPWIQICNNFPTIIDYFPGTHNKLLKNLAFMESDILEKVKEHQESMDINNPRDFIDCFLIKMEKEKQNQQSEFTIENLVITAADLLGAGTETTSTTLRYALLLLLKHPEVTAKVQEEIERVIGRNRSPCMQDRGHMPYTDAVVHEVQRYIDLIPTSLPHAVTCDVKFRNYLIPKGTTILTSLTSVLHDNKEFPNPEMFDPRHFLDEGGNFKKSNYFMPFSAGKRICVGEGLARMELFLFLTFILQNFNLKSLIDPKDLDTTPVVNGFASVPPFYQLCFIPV
CYP2C9 act – activators of human CYP2C9; recombinant CYP2C9, luciferin-H conversion, luminescence; active compounds read high; factor 1 = untreated enzyme, 0 = blocked; actives 1.4% (n = 96,000); activation factor at 5 µM; P11712;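 active = activation factor of 2 or more for CYP2C9 at a 5 µM dose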;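 note: 0 = sulfaphenazole-blocked wells and 1 = vehicle-only wells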
MRP1 act – activators of MRP-1. H69AR cells + doxorubicin, viability rescue, CellTiter-Glo. viability increase, % at 10 µM. actives 0.61% (n = 140,000). AID 799;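 active = viability gain under doxorubicin at or above a set limit, the compound median plus 3 SD, cut at about 4.7% in these data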;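 note: MRP-1 overexpressing cells given doxorubicin 25 µM after compound pretreatment; 18-22 h compound pretreatment then 72 h with doxorubicin before readout; 0% = doxorubicin-only wells and 100% = vehicle-treated cells without doxorubicin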
MRP resist rev – compounds reversing MRP-mediated drug resistance; H69AR cells + 2 uM doxorubicin, CellTiter-Glo, 72 h; differential viability (reversal), % at 10 µM; actives 0.04% (n = 85,000); AID 602;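 active = viability drop by adding the cancer drug above about 55%, with treated viability meeting a 40% cutoff, limit read from the data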;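 note: viability without doxorubicin minus viability with 2 µM doxorubicin for each compound; larger differential means the compound sensitizes cells more to doxorubicin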
CYP2C9 inh – human CYP2C9 inhibition; P11712; actives 20% (n = 96,000); AID 777; CYP2C9 Supersomes, luciferin-H conversion, luminescence; inhibition, % at 5 µM;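 active = blocking of liver enzyme CYP2C9 beyond about 50% at 5 µM, limit read from the data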
CYP2C19 inhib – human CYP2C19 inhibition | P33261 | CYP2C19 Supersomes, luciferin-H EGE luminescence, 30 min | inhibition, % at 5 µM | actives 21% (n = 96,000);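 active = CYP2C19 inhibition above a set limit at 5 µM in the primary screen, cut at about 50% in these data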;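 note: plate controls were negative control wells for no effect and 2.5 mM tranylcypromine positive control for full effect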
Starred values were filed as active, the others as inactive; nt = not tested or not shown. A selection: hits, their analogues and other compounds. The true share with any hit is near 21%.

SMILES	CYP2C19 activ	CYP2C9 act	MRP1 act	MRP resist rev	CYP2C9 inh	CYP2C19 inhib
COc1ccc(OC)c(C2=Nn3c(nnc3-c3cc(OC)c(OC)c(OC)c3)SC2)c1	0.4	0.1	-4	0	88*	60*
CCOC(=O)C1(CCSC)NC(c2ccco2)C2C(=O)N(C)C(=O)C21 (stereo not given)	0.9	1.1	-3	20	-7	6
CS(=O)(=O)N(CC(=O)NCCC1=CCCCC1)C1CCCCC1	0.3	0.3	0	-6	69*	71*
CCCC(=O)NCCCc1nc2ccccc2[nH]1	1.1	1.1	0	14	-8	-6
O=C(COC(=O)c1cccs1)c1ccc2c(c1)OCCO2	0.2	0.1	0	2	87*	83*
COc1ccc(NC(=O)c2ccc(CNc3c(NC4CCCCC4)c(=O)c3=O)cc2)c(OC)c1	0.9	0.3	0	nt	70*	15
CCN(C(=O)c1cc(Cl)ccc1OC)c1ccccc1	0.3	0.6	-1	-12	45	72*
Cc1ccc(C(=O)CSc2nccn2-c2ccccc2)cc1	0.4	0.7	0	nt	31	56*
COc1ccc(N2CCN(C(=O)c3ccc(CNc4c(N5CCOCC5)c(=O)c4=O)cc3)CC2)cc1	nt	nt	nt	-4	nt	nt
O=C(Nc1nc(-c2ccc(Cl)s2)cs1)c1ccncc1	0.5	0.7	-2	nt	29	51*
CCOC(=O)c1ccccc1NC1CC(=O)N(c2ccccc2C)C1=O (stereo not given)	0.2	0.2	-2	-1	76*	80*
COc1ccc(/C(C)=N\Nc2nc(-c3ccc(Cl)cc3)cc(C(F)(F)F)n2)cc1OC	nt	nt	1	nt	nt	nt
CC(C)Oc1cccc(-c2cc(C(=O)N3CCN(c4ncccn4)CC3)c3ccccc3n2)c1	0.7	0.2	-2	-2	84*	29
Cc1cc(NCCCn2ccnc2)n2nc(C)c(-c3ccc(Cl)cc3)c2n1	0.1	0.1	-7	-1	89*	90*
CC(C)(C)c1ccc(C(=O)NNC(=O)C2CCCCC2)cc1	nt	nt	1	nt	nt	nt
CCOC(=O)c1ccc(NC(=O)CSc2nnc(CNC(=O)c3c(F)cccc3Cl)o2)cc1	0.8	0.4	-1	0	58*	24
O=S(=O)(c1ccc2ccccc2c1)N1CCCCC1	0.7	2.5*	-2	-3	-155	33
Cc1noc(C)c1S(=O)(=O)N1CCC(Cc2ccccc2)CC1	0.8	0.4	-2	9	59*	21
O=c1[nH]c2cccc(Cl)c2n(CCNc2ncc(C(F)(F)F)cc2Cl)c1=O	0.4	0.6	3	nt	36	61*
O=C(O)COc1cccc2ccccc12	1	0.9	-2	9	11	-1
O=C(NC(Cc1ccccc1)C(=O)O)c1ccc(S(=O)(=O)N2CCCCC2)cc1 (stereo not given)	1	0.2	0	6	78*	4
COc1ccc(OC)c(S(N)(=O)=O)c1	0.9	1	0	4	2	13
CCn1c(N2CCN(S(=O)(=O)c3ccccc3C(F)(F)F)CC2)nc2ccccc21	0.3	1.2	2	-11	-15	69*
CCOC(=O)c1sc(C)c(C(=O)NC2CCCCC2)c1N	0.9	2.3*	-3	15	-132	7
O=C1c2oc3ccccc3c(=O)c2C(c2ccc(Cl)cc2)N1c1ncccn1 (stereo not given)	nt	nt	nt	6	nt	nt
SMILES	CYP2C19 activ	CYP2C9 act	MRP1 act	MRP resist rev	CYP2C9 inh	CYP2C19 inhib
CC(=O)Nc1ccc(S(=O)(=O)Nc2nc3ccccc3nc2Nc2ccc3ccccc3c2)cc1	nt	nt	-4	nt	nt	nt
COc1ccc(C(=O)N(CC(=O)NC(C)(C)C)c2ccc3c(c2)OCCO3)cc1OC	1.2	1	-3	18	-1	-17
COc1ccc(C(=O)NCCc2nnc(SCC(=O)Nc3ccc(Br)cc3)n2C)cc1	0.8	0.3	-1	2	65*	21
Cc1ccc(N2CN(Cc3ccco3)CNC2=S)c(C)c1	nt	nt	-1	nt	nt	nt
O=C(NCSc1ccnc(SCNC(=O)c2ccc(F)cc2)n1)c1ccc(F)cc1	0.9	0.9	-1	nt	8	6
CC1CCc2c(nc3ncnn3c2N2CCN(c3ccccc3F)CC2)C1 (stereo not given)	0.6	0.3	nt	-6	66*	38
COC(=O)c1cccc(OCC(O)Cn2ccnc2)c1 (stereo not given)	0	0.1	-3	6	88*	100*
Cc1cc2cc(CCNC(=O)c3ccc(Br)o3)c(=O)[nH]c2cc1C	0.6	0.6	0	14	43	43
O=C(/C=C/c1ccccc1)NCCSc1ccc(Cl)cc1	0.9	1.5	2	nt	-53	15
Cc1cc(S(=O)(=O)N2CCOCC2)ccc1F	0.9	1.1	-1	-6	-8	8
CCOC(=O)COc1ccc(S(=O)(=O)Nc2cccc(SC)c2)cc1	0.1	0.2	-3	17	78*	88*
COc1ccc(C(=O)NCc2nnc(SCC(=O)Nc3cccc(C(F)(F)F)c3)o2)cc1OC	0.5	1.2	0	11	-18	54*
CCOc1ccc(C2NC(=O)NC(C)=C2C(=O)OC)cc1C (stereo not given)	0.6	0.7	1	9	29	43
Cc1ccc(-c2noc(CCC(=O)N3CCCC3)n2)cc1	0.5	0.5	-1	8	52*	52*
C=CCOC(=O)C1=C(C)Nc2ncnn2C1c1cccs1 (stereo not given)	0.6	0.7	-2	-4	32	42
COc1ccccc1N1CCN(C2CCN(S(=O)(=O)c3ccc4ccccc4c3)CC2)CC1	0.8	1.4	-3	3	-40	15
CC(O)CN(Cc1cccc(Cl)c1)CC(C)O (stereo not given)	1.1	1.2	-1	-1	-22	-7
CCOC(=O)c1sc2nc(N3CCOCC3)c3c(c2c1N)CCN(Cc1ccccc1)C3	1	0.9	-1	3	9	-4
Cc1ccc(SCC(=O)OCn2nnc3ccccc3c2=O)cc1C	nt	nt	-2	nt	nt	nt
O=C(COc1ccccc1)NCCSc1ccccc1	0	0.4	0	8	60*	97*
COc1cccc(-c2csc(NC(C)=O)n2)c1	0.7	0.8	0	-4	24	27
Cc1cc(C)n(CC(O)CN2c3ccccc3Sc3ccccc32)n1 (stereo not given)	0.3	0.7	0	-9	33	66*
Cc1cc(Cl)ccc1OC(C)c1nnc(N)s1 (stereo not given)	0.4	1	0	4	-1	61*
COc1ccc(OC)c(S(=O)(=O)N2CCC(C(=O)Nc3cccc(C)c3)CC2)c1	0.1	1.3	0	0	-32	88*
CCn1nnnc1SCC(=O)Nc1nc(C)c(C)s1	nt	nt	-2	3	nt	nt
SMILES	CYP2C19 activ	CYP2C9 act	MRP1 act	MRP resist rev	CYP2C9 inh	CYP2C19 inhib
CCCC(c1nnnn1CC1CCCO1)N1CCN(c2cc(Cl)ccc2C)CC1 (stereo not given)	0	0.1	2	2	89*	96*
CCOc1cc(/C=N\O)cc(Cl)c1OCC	nt	nt	-3	-2	nt	nt
O=c1c2ccccc2sn1-c1ccccc1	0.6	0.3	-6	nt	75*	44
O=C(NCc1ccc2c(c1)OCO2)c1cnc2ccccn2c1=O	0.3	1.4	-3	-14	-39	66*
CC(C)NS(=O)(=O)c1ccc(NC(=O)C2CC3C=CC2C3)cc1 (stereo not given)	0.8	0.8	0	nt	22	16
C=CCN(CC=C)C(=O)C1CC(=O)N(c2ccc(Br)cc2)C1 (stereo not given)	0.4	0.8	-1	9	24	63*
O=C1CC(NCc2ccncc2)C(=O)N1c1ccccc1 (stereo not given)	0.1	0.1	-2	25	91*	94*
